Data published in paper PMC7862700, “An all-to-all approach to the identification of sequence-specific readers for epigenetic DNA modifications on cytosine”.

Key:
Assay in all cases: DAPPL (digital affinity profiling via proximity ligation, sequencing); 10 mM Tris-HCl pH 7.5, 50 mM NaCl, 1 mM DTT, 4% glycerol, room temperature, 30 min; GST-TFs on glutathione beads, 16-mer random dsDNA library, 0.1% formaldehyde crosslink after washing; high values mean tight binding
ERG = molecular target: T1, ERG (Homo sapiens, UniProt P11308 1-479); details: protein: recombinant; tags: N-terminal GST; dsDNA, one strand shown
T1 sequence: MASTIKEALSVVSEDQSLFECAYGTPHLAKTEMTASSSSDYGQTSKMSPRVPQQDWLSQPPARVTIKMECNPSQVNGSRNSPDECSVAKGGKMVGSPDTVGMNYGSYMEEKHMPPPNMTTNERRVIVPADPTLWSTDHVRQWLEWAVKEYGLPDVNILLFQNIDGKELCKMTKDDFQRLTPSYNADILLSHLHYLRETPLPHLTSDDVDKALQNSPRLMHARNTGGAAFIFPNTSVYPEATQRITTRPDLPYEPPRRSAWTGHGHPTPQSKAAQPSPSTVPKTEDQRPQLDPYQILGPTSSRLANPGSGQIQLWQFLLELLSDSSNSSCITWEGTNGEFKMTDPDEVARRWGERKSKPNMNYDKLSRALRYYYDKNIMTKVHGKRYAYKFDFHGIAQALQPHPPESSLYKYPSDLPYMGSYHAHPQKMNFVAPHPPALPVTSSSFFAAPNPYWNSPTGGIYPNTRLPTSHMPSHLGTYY
How it was run: (§1)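 Sequencing on an Illumina NextSeq500 followed washing, crosslinking with 0.1% formaldehyde, proximity ligation (BsaI/T4 ligase, 1 h, 37 °C) and PCR amplification of pools that had been incubated for 30 min at room temperature with 200 nmole of a random double-stranded 16-mer DNA library in Tris/NaCl/DTT/glycerol buffer. Each pool held DNA-barcoded human transcription factors, expressed in yeast as GST fusions and captured on glutathione beads, plus a tag-only sample. Binding signal is a hexamer's read frequency for a factor divided by its frequency in the tag-only sample.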

ELF1 = ELF1 (Homo sapiens, UniProt P32519 1-619); details: protein: recombinant; tags: N-terminal GST; dsDNA, one strand shown
How it was run: as §1

EHF = molecular target: T2, EHF (Homo sapiens, UniProt Q9NZC4 1-300); details: protein: recombinant; tags: N-terminal GST; dsDNA, one strand shown
T2 sequence: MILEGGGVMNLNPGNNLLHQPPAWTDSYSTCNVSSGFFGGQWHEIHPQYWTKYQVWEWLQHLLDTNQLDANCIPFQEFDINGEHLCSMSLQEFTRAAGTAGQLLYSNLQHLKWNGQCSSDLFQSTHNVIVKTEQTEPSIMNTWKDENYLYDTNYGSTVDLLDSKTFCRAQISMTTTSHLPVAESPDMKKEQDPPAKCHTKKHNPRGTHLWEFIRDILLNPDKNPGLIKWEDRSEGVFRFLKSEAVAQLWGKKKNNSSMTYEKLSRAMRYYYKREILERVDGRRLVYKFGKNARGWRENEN
How it was run: as §1

FEV = molecular target: T3, FEV (Homo sapiens, UniProt Q99581 1-238); details: protein: recombinant; tags: N-terminal GST; dsDNA, one strand shown
T3 sequence: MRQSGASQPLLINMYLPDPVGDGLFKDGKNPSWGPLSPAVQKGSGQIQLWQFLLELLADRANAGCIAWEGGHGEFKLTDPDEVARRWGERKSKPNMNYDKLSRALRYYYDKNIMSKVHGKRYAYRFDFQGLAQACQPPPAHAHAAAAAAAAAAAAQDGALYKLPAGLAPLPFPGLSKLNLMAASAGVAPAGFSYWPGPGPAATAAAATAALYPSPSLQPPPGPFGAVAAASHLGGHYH
How it was run: as §1

HSF1 = HSF1 (Homo sapiens, UniProt Q00613 1-529); details: protein: recombinant; tags: N-terminal GST; chain copies: 3; dsDNA, one strand shown
How it was run: as §1

ELF4 = ELF4 (Homo sapiens, UniProt Q99607 1-663); details: protein: recombinant; tags: N-terminal GST; dsDNA, one strand shown
How it was run: as §1

ELK4 = molecular target: T4, ELK4 (Homo sapiens, UniProt P28324-2 1-405); details: protein: recombinant; tags: N-terminal GST; dsDNA, one strand shown
T4 sequence: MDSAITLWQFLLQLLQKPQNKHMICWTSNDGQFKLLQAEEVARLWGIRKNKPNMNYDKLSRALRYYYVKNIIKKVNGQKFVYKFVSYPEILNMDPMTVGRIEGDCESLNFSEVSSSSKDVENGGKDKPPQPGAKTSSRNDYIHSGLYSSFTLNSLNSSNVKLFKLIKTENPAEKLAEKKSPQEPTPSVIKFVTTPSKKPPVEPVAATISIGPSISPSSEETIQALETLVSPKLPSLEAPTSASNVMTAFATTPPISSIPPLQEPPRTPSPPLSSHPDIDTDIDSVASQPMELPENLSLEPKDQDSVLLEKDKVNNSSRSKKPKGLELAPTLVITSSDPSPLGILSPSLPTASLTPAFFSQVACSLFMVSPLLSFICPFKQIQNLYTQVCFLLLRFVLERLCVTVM
How it was run: as §1

ETV2 = molecular target: T5, ETV2 (Homo sapiens, UniProt O00321 1-342); details: protein: recombinant; tags: N-terminal GST; dsDNA, one strand shown
T5 sequence: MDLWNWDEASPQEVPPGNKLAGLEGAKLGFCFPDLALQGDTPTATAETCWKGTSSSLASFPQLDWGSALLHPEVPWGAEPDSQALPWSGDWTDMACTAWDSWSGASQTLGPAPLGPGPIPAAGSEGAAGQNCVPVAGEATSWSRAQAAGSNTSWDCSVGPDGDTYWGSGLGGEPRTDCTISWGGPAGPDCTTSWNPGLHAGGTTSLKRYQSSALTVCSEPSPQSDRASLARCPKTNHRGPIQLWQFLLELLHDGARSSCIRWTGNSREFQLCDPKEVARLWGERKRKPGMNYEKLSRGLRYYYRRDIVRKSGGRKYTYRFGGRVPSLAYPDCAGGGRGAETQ
How it was run: as §1

CRX = CRX (Homo sapiens, UniProt O43186 1-299); details: protein: recombinant; tags: N-terminal GST; dsDNA, one strand shown
How it was run: as §1

ETV1 = ETV1 (Homo sapiens, UniProt P50549 1-477); details: protein: recombinant; tags: N-terminal GST; dsDNA, one strand shown
How it was run: as §1

ETV3L = molecular target: T6, ETV3L (Homo sapiens, UniProt Q6ZN32 1-361); details: protein: recombinant; tags: N-terminal GST; dsDNA, one strand shown
T6 sequence: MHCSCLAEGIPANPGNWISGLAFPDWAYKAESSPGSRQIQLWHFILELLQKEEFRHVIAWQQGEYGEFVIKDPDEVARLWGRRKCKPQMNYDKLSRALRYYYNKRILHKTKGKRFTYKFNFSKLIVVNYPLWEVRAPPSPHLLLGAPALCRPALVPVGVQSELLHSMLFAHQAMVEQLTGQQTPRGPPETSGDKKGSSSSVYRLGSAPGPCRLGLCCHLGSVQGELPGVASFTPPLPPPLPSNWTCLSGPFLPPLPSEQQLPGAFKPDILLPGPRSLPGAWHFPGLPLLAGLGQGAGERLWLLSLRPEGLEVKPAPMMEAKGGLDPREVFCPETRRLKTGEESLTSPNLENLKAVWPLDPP
How it was run: as §1

ETS2 = molecular target: T7, ETS2 (Homo sapiens, UniProt P15036 1-469); details: protein: recombinant; tags: N-terminal GST; dsDNA, one strand shown
T7 sequence: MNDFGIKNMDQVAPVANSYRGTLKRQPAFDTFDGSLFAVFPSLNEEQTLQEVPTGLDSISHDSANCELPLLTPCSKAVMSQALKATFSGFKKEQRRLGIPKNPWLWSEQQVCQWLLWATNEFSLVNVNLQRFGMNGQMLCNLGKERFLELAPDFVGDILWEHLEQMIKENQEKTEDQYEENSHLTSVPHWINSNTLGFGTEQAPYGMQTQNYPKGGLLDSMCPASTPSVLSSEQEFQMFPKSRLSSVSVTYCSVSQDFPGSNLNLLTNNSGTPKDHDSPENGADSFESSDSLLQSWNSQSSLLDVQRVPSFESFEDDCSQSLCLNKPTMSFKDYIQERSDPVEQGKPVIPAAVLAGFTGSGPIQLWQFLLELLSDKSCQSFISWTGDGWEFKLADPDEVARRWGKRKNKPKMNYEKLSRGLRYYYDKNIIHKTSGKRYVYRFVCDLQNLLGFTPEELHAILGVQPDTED
How it was run: as §1

SPDEF = molecular target: T8, SPDEF (Homo sapiens, UniProt O95238 1-335); details: protein: recombinant; tags: N-terminal GST; dsDNA, one strand shown
T8 sequence: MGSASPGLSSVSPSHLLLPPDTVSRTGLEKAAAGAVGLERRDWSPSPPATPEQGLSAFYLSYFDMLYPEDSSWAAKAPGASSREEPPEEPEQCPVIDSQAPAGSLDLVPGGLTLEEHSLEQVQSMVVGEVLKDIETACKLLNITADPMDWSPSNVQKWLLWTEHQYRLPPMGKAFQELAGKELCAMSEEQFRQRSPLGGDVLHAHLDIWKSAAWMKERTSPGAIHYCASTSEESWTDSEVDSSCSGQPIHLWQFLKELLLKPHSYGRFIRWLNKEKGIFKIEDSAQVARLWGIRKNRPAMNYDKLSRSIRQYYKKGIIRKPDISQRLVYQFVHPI
How it was run: as §1

ETV7 = molecular target: T9, ETV7 (Homo sapiens, UniProt Q9Y603 1-341); details: protein: recombinant; tags: N-terminal GST; dsDNA, one strand shown
T9 sequence: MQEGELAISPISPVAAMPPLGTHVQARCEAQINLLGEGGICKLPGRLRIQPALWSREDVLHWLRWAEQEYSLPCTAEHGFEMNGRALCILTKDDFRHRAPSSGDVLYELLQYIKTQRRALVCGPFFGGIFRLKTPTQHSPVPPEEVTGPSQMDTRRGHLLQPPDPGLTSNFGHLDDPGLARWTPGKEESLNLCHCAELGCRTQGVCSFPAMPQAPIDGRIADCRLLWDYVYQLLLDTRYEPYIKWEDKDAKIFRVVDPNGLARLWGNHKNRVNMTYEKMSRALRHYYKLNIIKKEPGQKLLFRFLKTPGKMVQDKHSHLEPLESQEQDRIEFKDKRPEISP
How it was run: as §1

ETV3 = molecular target: T10, ETV3 (Homo sapiens, UniProt P41162-2 1-143); details: protein: recombinant; tags: N-terminal GST; dsDNA, one strand shown
T10 sequence: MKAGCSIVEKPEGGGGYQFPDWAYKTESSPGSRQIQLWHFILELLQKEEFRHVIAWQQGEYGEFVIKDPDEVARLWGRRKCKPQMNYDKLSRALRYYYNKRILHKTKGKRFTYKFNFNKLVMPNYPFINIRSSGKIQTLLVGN
How it was run: as §1

ETV6 = ETV6 (Homo sapiens, UniProt P41212 1-452); details: protein: recombinant; tags: N-terminal GST; dsDNA, one strand shown
How it was run: as §1

Chain of ELF1 (P32519 whole entry): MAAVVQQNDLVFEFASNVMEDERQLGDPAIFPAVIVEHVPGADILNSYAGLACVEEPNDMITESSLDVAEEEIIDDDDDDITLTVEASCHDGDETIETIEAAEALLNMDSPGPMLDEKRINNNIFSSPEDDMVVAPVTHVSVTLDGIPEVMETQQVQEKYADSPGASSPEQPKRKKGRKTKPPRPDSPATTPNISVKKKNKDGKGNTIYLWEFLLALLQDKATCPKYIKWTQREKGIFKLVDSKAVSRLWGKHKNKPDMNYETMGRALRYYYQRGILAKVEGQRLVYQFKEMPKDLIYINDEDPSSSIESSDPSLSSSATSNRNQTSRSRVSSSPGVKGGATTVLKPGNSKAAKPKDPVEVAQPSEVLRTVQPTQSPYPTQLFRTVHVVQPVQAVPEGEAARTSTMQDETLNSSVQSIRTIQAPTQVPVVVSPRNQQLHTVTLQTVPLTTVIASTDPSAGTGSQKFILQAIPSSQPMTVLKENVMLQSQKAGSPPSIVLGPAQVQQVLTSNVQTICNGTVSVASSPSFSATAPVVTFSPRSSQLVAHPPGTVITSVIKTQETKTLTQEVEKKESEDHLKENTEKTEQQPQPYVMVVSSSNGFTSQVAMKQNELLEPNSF
Chain of ETV6 (P41212 whole entry): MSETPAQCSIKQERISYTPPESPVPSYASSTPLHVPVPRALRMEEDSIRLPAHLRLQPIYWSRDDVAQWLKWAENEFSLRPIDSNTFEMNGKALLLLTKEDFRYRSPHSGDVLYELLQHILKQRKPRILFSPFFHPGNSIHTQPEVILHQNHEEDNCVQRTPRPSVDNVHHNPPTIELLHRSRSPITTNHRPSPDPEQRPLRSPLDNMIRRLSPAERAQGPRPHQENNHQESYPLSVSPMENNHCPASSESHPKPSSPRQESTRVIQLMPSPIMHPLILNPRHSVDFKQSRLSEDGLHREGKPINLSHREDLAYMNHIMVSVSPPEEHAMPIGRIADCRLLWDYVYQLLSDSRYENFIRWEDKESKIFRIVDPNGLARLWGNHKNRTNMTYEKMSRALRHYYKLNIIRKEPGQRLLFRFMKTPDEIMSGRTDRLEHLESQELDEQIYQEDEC
Chain of CRX (O43186 whole entry): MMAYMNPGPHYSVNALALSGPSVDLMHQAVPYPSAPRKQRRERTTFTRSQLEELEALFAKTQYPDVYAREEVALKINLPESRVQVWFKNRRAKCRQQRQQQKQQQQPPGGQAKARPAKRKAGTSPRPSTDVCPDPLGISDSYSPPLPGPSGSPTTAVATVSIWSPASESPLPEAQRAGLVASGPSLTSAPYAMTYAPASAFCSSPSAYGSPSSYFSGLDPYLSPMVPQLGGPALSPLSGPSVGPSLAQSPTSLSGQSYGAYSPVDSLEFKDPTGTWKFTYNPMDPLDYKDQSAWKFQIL
Chain of ELF4 (Q99607 whole entry): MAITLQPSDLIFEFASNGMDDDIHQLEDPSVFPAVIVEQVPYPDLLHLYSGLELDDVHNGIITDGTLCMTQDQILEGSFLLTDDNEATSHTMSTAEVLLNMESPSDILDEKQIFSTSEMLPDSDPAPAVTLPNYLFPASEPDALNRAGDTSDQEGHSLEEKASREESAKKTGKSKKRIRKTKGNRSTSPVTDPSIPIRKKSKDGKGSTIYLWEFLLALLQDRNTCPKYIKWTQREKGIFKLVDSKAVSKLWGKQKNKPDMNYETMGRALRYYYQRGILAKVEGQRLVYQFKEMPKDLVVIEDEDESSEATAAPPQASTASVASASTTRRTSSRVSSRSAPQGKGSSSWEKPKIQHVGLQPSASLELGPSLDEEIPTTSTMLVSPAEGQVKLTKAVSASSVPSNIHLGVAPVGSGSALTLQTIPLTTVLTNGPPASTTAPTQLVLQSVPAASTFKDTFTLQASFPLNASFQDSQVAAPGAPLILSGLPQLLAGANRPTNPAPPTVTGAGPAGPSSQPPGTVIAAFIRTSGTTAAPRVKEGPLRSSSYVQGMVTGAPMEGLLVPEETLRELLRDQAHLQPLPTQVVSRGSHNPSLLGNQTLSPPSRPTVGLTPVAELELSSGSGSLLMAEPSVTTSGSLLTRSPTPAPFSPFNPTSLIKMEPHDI
Chain of ETV1 (P50549 whole entry): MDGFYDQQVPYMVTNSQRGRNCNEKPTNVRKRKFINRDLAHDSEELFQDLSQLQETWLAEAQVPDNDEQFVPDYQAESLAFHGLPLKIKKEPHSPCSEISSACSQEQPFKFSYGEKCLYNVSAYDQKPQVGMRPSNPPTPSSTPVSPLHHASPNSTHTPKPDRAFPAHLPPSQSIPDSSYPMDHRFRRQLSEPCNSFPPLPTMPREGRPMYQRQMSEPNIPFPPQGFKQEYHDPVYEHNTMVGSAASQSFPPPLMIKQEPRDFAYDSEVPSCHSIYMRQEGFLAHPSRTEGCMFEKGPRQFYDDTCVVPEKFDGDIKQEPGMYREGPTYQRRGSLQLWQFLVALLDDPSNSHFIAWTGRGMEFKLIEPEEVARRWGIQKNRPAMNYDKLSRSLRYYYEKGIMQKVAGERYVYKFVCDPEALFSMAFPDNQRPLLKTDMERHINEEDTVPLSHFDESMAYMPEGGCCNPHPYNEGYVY
Chain of HSF1 (Q00613 whole entry): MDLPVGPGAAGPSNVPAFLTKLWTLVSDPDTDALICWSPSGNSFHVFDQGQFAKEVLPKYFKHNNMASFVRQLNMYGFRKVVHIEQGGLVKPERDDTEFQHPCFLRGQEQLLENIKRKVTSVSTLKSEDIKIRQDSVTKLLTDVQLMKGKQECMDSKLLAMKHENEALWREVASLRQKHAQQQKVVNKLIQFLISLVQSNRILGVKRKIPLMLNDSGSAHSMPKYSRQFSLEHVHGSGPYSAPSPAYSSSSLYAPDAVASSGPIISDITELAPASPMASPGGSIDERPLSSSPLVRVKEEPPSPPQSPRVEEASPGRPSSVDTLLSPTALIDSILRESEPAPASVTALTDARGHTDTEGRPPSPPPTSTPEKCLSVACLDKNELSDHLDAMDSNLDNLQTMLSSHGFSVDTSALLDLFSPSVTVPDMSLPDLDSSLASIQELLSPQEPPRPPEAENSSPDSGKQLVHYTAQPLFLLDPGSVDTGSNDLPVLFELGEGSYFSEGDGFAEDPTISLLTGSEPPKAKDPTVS

Question: With ATTAGT as the sequence, how does the binding signal (ERG) read?
Answer: 1.01 fold enrichment (6-mer frequency, TF over GST control)

Question: What about the binding signal (ELF1) of the same sequence?
Answer: 1.03 fold enrichment (6-mer frequency, TF over GST control)

Question: And the binding signal (EHF)?
Answer: 1 fold enrichment (6-mer frequency, TF over GST control)

Question: What about the binding signal (FEV) of the same sequence?
Answer: 1.01 fold enrichment (6-mer frequency, TF over GST control)

Question: What about the binding signal (HSF1) of the same sequence?
Answer: 1.69 fold enrichment (6-mer frequency, TF over GST control)

Question: And the binding signal (ELF4)?
Answer: 1.06 fold enrichment (6-mer frequency, TF over GST control)

Question: What about the binding signal (ELK4) of the same sequence?
Answer: 1.2 fold enrichment (6-mer frequency, TF over GST control)

Question: And the binding signal (ETV2)?
Answer: 1.12 fold enrichment (6-mer frequency, TF over GST control)

Question: And the binding signal (CRX)?
Answer: 2.44 fold enrichment (6-mer frequency, TF over GST control)

Question: And the binding signal (ETV1)?
Answer: 1.03 fold enrichment (6-mer frequency, TF over GST control)

Question: What about the binding signal (ETV3L) of the same sequence?
Answer: 1.03 fold enrichment (6-mer frequency, TF over GST control)

Question: And the binding signal (ETS2)?
Answer: 1.01 fold enrichment (6-mer frequency, TF over GST control)

Question: What about the binding signal (SPDEF) of the same sequence?
Answer: 1.06 fold enrichment (6-mer frequency, TF over GST control)

Question: What about the binding signal (ETV7) of the same sequence?
Answer: 1.08 fold enrichment (6-mer frequency, TF over GST control)

Question: And the binding signal (ETV3)?
Answer: 1.01 fold enrichment (6-mer frequency, TF over GST control)

Question: And the binding signal (ETV6)?
Answer: 1.01 fold enrichment (6-mer frequency, TF over GST control)
